# A selection: hits, their analogues and other compounds. The true share with any hit is near 3.2%.
# Pol III holo inh – inhibitors of bacterial DNA polymerase III holoenzyme. Potency, µM (top dose mostly 57.1 µM), without a hit: top-dose activity change, negative = inhibition. AID 603. reconstituted DNA polymerase III holoenzyme replication, biochemical. 71,000 tested, 0.25% active; further: potency means the concentration at half of the fitted maximal effect; on the % scale 0 is the no-effect control and ±100 the full control effect
#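 Reconstituted *E. coli* holoenzyme (0.35 nM Pol III, 1 nM beta, 154 nM SSB, 2 nM primase) was preincubated with compound for 15 min at RT. Synthesis on 1.4 nM ssM13Gori ran 35 min, then was stopped with PicoGreen/EDTA and read as dsDNA fluorescence.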
# BRCT PPI red – disrupts BRCA1 BRCT binding to phosphoprotein, red fluorophore readout. P38398. BRCT-phosphopeptide binding, red fluorescence polarization. Potency, µM (highest dose often 76.9 µM), for inactives: at the top dose activity change, negative = inhibition, usual class: inhibitors. 75,000 tested, 0.03% active; further: on the % scale 0 is the no-effect control and ±100 the full control effect
#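 Rhodamine-labelled pBACH1 10-mer (100 nM) bound to BRCT domain (100 nM) at pH 7.3; compounds incubated 12 min room temperature, polarization read. Free peptide defines full inhibition; unlabelled decapeptide titrated as control.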
# HEK293 cAMP ctrl – parental HEK293 cAMP activation (counter-screen) | Potency, µM (doses to about 57.1 µM), inactives show at the highest dose activation, most hits filed as activators | AID 938 | 73,000 tested, 2.5% active | parental HEK293 CNG cAMP sensor, membrane potential fluorescence; further: potency means the concentration at half of the fitted maximal effect; % of control where 0% means no effect; nearly all actives have a fitted effect of over 55% in size
#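 Counterscreen for endogenous-receptor signalling: CNG-channel HEK 293 cells report cAMP rise by membrane depolarization. After 60 min dye equilibration with 100 uM RO 20-1724, compounds incubated 30 min before bottom-read fluorescence at 590 nm.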
# BRCT inh green – blocks human BRCA1 BRCT binding to phosphopeptide, green readout. P38398. BRCA1 BRCT-phosphopeptide binding, green fluorescence polarization. Potency, µM (top dose mostly 76.9 µM), for the others: at the highest dose activity change, negative = inhibition, actives largely listed as inhibitors. 75,000 tested, 0.05% active. AID 875;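 further: potency means the concentration at half of the fitted maximal effect; plate controls were peptide without protein for full effect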
#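 Fluorescence polarization: His-tagged BRCT (~35 kDa BRCA1 C-terminus, 250 nM) bound to 100 nM fluorescein-labeled phosphorylated 10-aa BACH1 peptide, pH 7.3 phosphate buffer with DTT and Tween 20. Compounds incubated 12 min at room temperature; inhibition read as lowered polarization.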
# TSHR agonist – TSH receptor (human) agonism | P16473 | HEK293-CNG-TSHR cells (CNG channel as cAMP sensor), membrane potential dye, cAMP | Potency, µM (series often up to 57.1 µM), for the others: top-dose activation, most hits filed as activators | 73,000 tested, 0.48% active; active means well fitted activation curve with a large enough effect in the main read-out, with a control signal flat, not every such curve was filed as active; inconclusive means small, poorly fitted or top-dose-only effect, or a change in a side signal; inactive means no such curve, though single readings can be large or run the other way; % of control where 0% means no effect;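 further: the control signal comes from parental cells without the receptor; potency means the concentration at half of the fitted maximal effect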
# Target sequence (P16473 whole entry, looked up): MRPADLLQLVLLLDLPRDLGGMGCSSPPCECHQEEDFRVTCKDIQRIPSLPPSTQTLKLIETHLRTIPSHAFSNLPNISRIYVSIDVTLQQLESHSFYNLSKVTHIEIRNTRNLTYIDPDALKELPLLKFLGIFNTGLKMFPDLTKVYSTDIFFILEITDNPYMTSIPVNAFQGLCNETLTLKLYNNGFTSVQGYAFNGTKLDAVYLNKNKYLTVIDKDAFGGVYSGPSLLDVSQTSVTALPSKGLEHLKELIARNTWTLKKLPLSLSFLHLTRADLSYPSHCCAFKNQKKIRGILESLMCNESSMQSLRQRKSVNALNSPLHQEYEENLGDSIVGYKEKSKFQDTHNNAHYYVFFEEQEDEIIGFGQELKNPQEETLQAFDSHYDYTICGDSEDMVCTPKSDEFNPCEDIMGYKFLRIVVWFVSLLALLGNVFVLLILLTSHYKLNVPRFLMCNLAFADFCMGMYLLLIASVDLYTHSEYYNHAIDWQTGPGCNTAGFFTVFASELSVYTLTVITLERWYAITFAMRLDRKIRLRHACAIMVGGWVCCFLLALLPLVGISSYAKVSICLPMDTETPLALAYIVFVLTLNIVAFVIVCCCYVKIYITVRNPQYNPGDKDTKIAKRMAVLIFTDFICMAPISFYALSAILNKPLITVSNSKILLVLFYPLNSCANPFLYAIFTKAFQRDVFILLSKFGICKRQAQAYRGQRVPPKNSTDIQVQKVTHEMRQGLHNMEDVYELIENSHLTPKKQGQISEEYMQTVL
#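 HEK 293 cells stably expressing TSHR and a cAMP-gated CNG channel; parental CNG-only cells as counterscreen. Cells preloaded 60 min with membrane potential dye plus 100 uM RO 20-1724, then compound 30 min; fluorescence read at 590 nm.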
# TsaE inh – YjeE (TsaE) inhibition, E. coli. purified YjeE enzyme, qHTS inhibition assay. Potency, µM. P0AF67. 71,000 tested, 0.05% active
#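 Fluorescence polarization of a BODIPY Texas Red–ADP probe (2 uM) bound to purified YjeE (10 uM) was read after 15 min room-temperature incubation with compounds. Loss of polarization marks inhibitors; ADP serves as titrated control.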
# * marks the source's active call; other numbers are inactive results; i = inactive; u = inconclusive; x = no result given; [ ] = dose if it differs, or a comment. Unless noted, the call rests on the fitted dose curve; in most records, active means well fitted curve in the direction sought with a large enough effect; inconclusive means small, poorly fitted or top-dose-only effect, or another doubt; inactive means no such curve, though single readings can be large; an effect the other way counts as inactive or inconclusive.
SMILES,Pol III holo inh,BRCT PPI red,HEK293 cAMP ctrl,BRCT inh green,TSHR agonist,TsaE inh
COC(=O)[C@@]1(Cc2ccc(F)cc2)[C@H]2c3cc(C(=O)N4CCCC4)n(CC4CC4)c3C[C@H]2CN1C(=O)c1ccccc1,9%,-5%,4µM*,-1%,u,i
c1ccsc1,-2%,0%,u,-1%,u,i
N#CCCn1c(=O)c(CCc2ccccc2)nc2cnc(Oc3ccccc3)nc21,-4%,0%,u,-1%,u,i
COC(=O)C/C=C\[C@H](C)[C@@H](OCc1ccccc1Br)C(C)C,x,0%[15.4 µM],u,-3%[15.4 µM],u,x
COC(=O)C1=C(C)NC(C)=C(C(=O)OC)C1c1cn(-c2ccccc2)nc1-c1ccco1,0%,-3%,8%,-4%,1.6µM*,i
COc1ccc(-c2cc(C(F)F)n3ncc(C(=O)N4CCSCC4)c3n2)cc1,0%,-1%,u,1%,u,i
CO[C@H]1COC(=O)C/C=C\[C@H](C)COC(=O)[C@@H](C)NC(=O)C/C=C\[C@@H]1C,x,0%[15.4 µM],-6%[11.4 µM],-2%[15.4 µM],-2%[11.4 µM],x
Cc1ccc(-c2csc3ncn(/N=C/N(C)C)c(=O)c23)o1,-1%,-1%,2%,-1%,1%,i
CCOC(=S)SCC(=O)O,-11%[11.4 µM],1%[15.4 µM],7%[11.4 µM],-1%[15.4 µM],3%[11.4 µM],i
CCCCCCCC#Cc1ccccc1/C=N/S(=O)C(C)(C)C (configuration not stated),x,2%[15.4 µM],21%[11.4 µM],1%[15.4 µM],x,x
CCCC(C(=O)NCc1ccco1)N(C(=O)CNS(=O)(=O)c1ccccc1)c1ccccc1OC (configuration not stated),-4%,0%,25µM*,-4%,u,i
CN(C)c1nc(N)c(C(=O)N=C(N)N)nc1Cl,-6%,1%,25µM*,-1%,u,i
COC(=O)[C@@]1(Cc2ccc(F)cc2)[C@H]2c3cc(C(=O)N4CCCC4)n(CCF)c3C[C@H]2CN1C(=O)c1ccccc1,6%,0%,u,4%,u,i
CCOC(=O)c1ccccc1NC(=O)C1COc2ccccc2O1 (configuration not stated),1%,1%,25µM*,-2%,u,i
CCOc1ccc(-c2nnc(SCc3nnc(-c4ccccc4)o3)n2-c2ccccc2F)cc1,-5%,-1%,13µM*,2%,u,i
CC1Oc2ccccc2N(CC(=O)c2cccc(Cl)c2)C1=O (configuration not stated),-8%,0%,u,-1%,u,i
COc1ccc(/C=N/n2c(SC)nnc2-c2ccccc2)cc1C,4%,0%,25µM*,6%,u,i
O=C1CC(=O)N(Cc2ccco2)C(=O)N1,16µM*,0%,0%,17%,-4%,i
CCOCCCn1c(C)nc2c(c1=O)c1nc3ccccc3nc1n2CCC1=CCCCC1,-11%,-3%,20µM*,-5%,u,i
Cn1c(=O)c(-c2cccc(F)c2)nc2cncnc21,1%,0%,u,4%,u,i
CCOc1ccc(C2C=C(c3ccc(C)cc3)Nc3ncnn32)cc1 (configuration not stated),-3%,-2%,20µM*,3%,u,i
COc1ccccc1CN1CC2(CCN(C(=O)c3cnccn3)CC2)C1,-3%,-1%,-4%,-2%,-3%,i
COc1cccc(-c2nc(NCc3cccnc3)c3ccccc3n2)c1,-5%,-2%,11%,1%,32µM*,i
COc1ccc(OC)c(CCNC(=O)CS(=O)(=O)Cc2nc(-c3ccccc3C)oc2C)c1,-4%,0%,16µM*,0%,u,i

# Screening data (PubChem)
